# Measurements taken from PMC7862700, “An all-to-all approach to the identification of sequence-specific readers for epigenetic DNA modifications on cytosine”.
# Legend:
# Experiment in all cases: DAPPL (digital affinity profiling via proximity ligation, sequencing); 10 mM Tris-HCl pH 7.5, 50 mM NaCl, 1 mM DTT, 4% glycerol, room temperature, 30 min; GST-TFs on glutathione beads, 16-mer random dsDNA library, 0.1% formaldehyde crosslink after washing; high values mean tight binding
# Conditions in all cases: protein: recombinant; tags: N-terminal GST; dsDNA, one strand shown
# [1] = biological target: T1, ERG (Homo sapiens, UniProt P11308 1-479)
# T1 sequence: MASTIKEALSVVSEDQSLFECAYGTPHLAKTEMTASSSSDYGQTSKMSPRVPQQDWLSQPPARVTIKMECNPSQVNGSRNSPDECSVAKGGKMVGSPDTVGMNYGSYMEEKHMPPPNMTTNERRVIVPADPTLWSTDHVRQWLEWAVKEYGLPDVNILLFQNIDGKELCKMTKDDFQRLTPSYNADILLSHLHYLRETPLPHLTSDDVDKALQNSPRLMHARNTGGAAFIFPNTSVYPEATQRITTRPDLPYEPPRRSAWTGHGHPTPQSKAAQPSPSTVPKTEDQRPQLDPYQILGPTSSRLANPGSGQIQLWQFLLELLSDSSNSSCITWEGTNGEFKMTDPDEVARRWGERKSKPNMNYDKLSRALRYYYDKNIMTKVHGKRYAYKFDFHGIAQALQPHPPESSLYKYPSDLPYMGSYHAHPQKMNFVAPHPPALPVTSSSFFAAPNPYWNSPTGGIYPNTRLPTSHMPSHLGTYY
# Procedure, shortened: (§1)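 Human transcription factors fused to GST were expressed in yeast, captured on glutathione beads, given DNA barcodes and pooled with a GST-only negative control. Pools were incubated with 200 nmole of a 16-mer random double-stranded DNA library in Tris/NaCl/DTT/glycerol buffer at room temperature for 30 min. They were then washed, crosslinked with 0.1% formaldehyde, proximity-ligated (BsaI/T4 ligase, 1 h, 37 °C), PCR-amplified and sequenced on an Illumina NextSeq500. Binding signal is each 6-mer's read frequency for a factor divided by its frequency for the GST control.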
# [2] = biological target: SPI1 (Homo sapiens, UniProt P17947 1-270)
# Procedure, shortened: as §1
# [3] = biological target: SPIB (Homo sapiens, UniProt Q01892 1-262)
# Chain of SPIB (Q01892 whole entry): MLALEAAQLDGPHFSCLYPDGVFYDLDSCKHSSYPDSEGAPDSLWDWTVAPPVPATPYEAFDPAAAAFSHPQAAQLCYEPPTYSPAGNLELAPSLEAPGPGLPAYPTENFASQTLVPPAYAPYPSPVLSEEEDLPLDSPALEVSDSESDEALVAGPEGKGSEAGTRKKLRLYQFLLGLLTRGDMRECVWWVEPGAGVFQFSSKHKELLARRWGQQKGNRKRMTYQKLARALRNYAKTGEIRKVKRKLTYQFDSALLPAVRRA
# Procedure, shortened: as §1
# [4] = biological target: T2, ELK3 (Homo sapiens, UniProt P41970 1-407)
# T2 sequence: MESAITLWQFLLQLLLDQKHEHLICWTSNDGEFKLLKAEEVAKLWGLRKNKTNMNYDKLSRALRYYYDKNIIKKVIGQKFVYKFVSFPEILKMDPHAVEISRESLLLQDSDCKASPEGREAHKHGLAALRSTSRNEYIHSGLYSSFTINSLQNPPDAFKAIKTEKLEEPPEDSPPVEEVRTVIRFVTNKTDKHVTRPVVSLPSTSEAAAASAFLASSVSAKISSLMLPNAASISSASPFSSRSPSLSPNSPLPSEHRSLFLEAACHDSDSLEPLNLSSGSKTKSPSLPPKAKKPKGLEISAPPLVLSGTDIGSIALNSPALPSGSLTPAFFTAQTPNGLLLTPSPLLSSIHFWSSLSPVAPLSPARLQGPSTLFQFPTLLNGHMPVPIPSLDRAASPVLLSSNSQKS
# Procedure, shortened: as §1
# [5] = biological target: T3, SPIC (Homo sapiens, UniProt Q8N5J4 1-248)
# T3 sequence: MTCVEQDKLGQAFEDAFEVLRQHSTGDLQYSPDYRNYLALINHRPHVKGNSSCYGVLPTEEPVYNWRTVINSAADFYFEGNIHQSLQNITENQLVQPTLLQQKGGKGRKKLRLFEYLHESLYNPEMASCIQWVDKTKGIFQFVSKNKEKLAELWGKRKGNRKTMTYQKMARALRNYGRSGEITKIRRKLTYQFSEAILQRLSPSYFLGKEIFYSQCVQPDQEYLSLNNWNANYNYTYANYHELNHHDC
# Procedure, shortened: as §1
# [6] = biological target: T4, ETV2 (Homo sapiens, UniProt O00321 1-342)
# T4 sequence: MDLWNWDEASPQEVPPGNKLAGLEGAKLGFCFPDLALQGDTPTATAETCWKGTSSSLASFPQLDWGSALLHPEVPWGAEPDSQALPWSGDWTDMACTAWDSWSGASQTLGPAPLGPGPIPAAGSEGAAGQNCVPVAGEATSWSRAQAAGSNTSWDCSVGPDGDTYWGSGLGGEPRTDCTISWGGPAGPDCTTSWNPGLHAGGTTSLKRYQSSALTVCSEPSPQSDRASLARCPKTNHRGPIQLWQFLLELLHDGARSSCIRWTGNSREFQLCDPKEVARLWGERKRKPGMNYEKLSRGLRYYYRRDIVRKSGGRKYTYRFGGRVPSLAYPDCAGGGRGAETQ
# Procedure, shortened: as §1
# [7] = biological target: T5, ERF (Homo sapiens, UniProt P50548 1-548)
# T5 sequence: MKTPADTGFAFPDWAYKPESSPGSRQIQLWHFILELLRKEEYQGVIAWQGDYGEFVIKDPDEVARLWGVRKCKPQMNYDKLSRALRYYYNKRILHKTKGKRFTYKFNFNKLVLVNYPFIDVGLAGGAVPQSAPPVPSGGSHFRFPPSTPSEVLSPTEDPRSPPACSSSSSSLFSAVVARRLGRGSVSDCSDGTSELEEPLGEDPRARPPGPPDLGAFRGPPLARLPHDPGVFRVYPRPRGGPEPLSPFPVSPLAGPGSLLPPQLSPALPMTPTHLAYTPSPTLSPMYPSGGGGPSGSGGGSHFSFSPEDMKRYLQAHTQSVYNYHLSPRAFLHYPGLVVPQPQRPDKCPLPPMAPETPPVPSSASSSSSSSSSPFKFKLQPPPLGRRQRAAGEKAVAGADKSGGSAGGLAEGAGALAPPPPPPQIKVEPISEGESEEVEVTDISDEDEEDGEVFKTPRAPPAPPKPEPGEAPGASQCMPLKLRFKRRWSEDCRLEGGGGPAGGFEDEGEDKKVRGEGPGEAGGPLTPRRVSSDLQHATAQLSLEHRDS
# Procedure, shortened: as §1
# [8] = biological target: T6, ETS2 (Homo sapiens, UniProt P15036 1-469)
# T6 sequence: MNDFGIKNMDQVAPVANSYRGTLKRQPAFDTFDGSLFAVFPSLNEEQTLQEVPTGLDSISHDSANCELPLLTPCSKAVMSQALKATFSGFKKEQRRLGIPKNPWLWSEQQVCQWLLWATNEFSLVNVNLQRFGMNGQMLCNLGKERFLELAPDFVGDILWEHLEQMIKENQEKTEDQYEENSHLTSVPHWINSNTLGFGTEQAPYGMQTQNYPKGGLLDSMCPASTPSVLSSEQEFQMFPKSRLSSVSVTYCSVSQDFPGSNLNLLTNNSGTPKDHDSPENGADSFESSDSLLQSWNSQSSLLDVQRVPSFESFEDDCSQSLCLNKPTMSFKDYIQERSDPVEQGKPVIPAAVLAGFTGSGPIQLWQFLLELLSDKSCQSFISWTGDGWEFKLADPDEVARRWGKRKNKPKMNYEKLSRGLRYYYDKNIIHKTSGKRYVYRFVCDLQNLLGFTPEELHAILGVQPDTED
# Procedure, shortened: as §1
sequence,measurement,setting,value
TGCAGG,binding signal,[1],"1.01 fold enrichment (6-mer frequency, TF over GST control)"
same,binding signal,[2],"1.03 fold enrichment (6-mer frequency, TF over GST control)"
same,binding signal,[3],"1.07 fold enrichment (6-mer frequency, TF over GST control)"
same,binding signal,[4],"1.03 fold enrichment (6-mer frequency, TF over GST control)"
same,binding signal,[5],"1.01 fold enrichment (6-mer frequency, TF over GST control)"
same,binding signal,[6],"1.03 fold enrichment (6-mer frequency, TF over GST control)"
same,binding signal,[7],"1.01 fold enrichment (6-mer frequency, TF over GST control)"
same,binding signal,[8],"1.02 fold enrichment (6-mer frequency, TF over GST control)"
